# A selection: hits, their analogues and other compounds. The true share with any hit is near 3.5%.
# GPR151 ag – activates the human receptor GPR151; Q8TDV0; PathHunter beta-arrestin GPR151 cells, luminescence; activation, % at 11.2 µM; 650,000 tested, 1% active; in the data active = activation above about 4.9%
# MITF primary – inhibitors of human MITF | O75030 | AlphaScreen MITF homodimerization, bead proximity signal | inhibition, % at 2.6 µM | 650,000 tested, 0.91% active | AID 1259374; in the data active = inhibition above about 50%
# FBW7 act – human FBW7 E3 ligase activation, primary screen; normalized activity (activation), % at 26.1 µM; AID 1259310; Q969H0; AlphaScreen FBW7–phospho-cyclin E peptide binding, activator screen; 650,000 tested, 0.13% active; in the data active = normalized activity above about 1.9%;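 also: purified mutant Fbw7 with reduced substrate affinity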
# Target sequence (Q969H0 whole entry, looked up): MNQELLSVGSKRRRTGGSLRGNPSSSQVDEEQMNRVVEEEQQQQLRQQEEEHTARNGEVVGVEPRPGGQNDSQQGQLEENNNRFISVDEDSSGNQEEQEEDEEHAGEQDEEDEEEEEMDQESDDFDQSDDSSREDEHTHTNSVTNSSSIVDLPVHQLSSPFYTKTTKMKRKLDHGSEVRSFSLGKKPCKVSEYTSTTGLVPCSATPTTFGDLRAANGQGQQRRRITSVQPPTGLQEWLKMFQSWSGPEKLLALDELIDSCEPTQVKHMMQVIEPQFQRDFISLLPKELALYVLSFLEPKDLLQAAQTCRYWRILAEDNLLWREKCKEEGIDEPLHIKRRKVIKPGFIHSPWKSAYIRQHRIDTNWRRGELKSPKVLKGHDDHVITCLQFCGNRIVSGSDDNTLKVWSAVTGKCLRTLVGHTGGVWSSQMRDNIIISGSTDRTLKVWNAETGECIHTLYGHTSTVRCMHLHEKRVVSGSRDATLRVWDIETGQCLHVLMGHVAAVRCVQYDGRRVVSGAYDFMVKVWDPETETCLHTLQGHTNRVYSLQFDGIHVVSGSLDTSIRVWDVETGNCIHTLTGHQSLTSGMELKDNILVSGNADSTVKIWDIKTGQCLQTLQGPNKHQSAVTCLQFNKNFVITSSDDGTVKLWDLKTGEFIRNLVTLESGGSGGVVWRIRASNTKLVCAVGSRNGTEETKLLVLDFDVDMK
# TEAD-YAP block – TEAD-YAP interaction inhibition; AID 1259422; HEK-TIYL cells, TEAD-Gal4/YAP UAS-luciferase luminescence; 640,000 tested, 1.4% active; inhibition, % at 9.12 µM; in the data active = inhibition above about 32%
# GPR151 conf act – human GPR151 activation, confirmation screen | shares compounds with GPR151 ag | GPR151 PathHunter beta-arrestin cells, luminescence, 90 min; % of EA-reagent control over plate median | activation, % at 11.2 µM | 6,700 tested, under 10 active;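 active = mean percent activation across replicates above the confirmation screen cutoff of 4.91%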
# GPR119 counter – GPR119 activation, counter-screen for GPR151 activators. shares compounds with GPR151 ag. GPR119 PathHunter beta-arrestin cells, luminescence, 90 min; 0 = compound-well median, 100 = enzyme-acceptor control. activation, % at 11.2 µM. 6,700 tested, 0.3% active. AID 1508611;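 active = mean percent activation in the counterscreen above 29.09%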;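 also: counterscreen on off-target GPR119 to flag nonselective hits from the GPR151 activator screen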
# Numbers stand for hits; . = inactive; / = no result given.
SMILES,GPR151 ag,MITF primary,FBW7 act,TEAD-YAP block,GPR151 conf act,GPR119 counter
COc1ccc(-n2nc(C(=O)NCC(=O)Nc3ccc(OC)c(OC)c3)c3ccccc3c2=O)cc1,.,.,.,.,/,/
COc1ccc(-c2oc3ccccc3c(=O)c2OS(=O)(=O)c2ccc(F)cc2)cc1,.,.,.,.,/,/
O=C(Nc1ccc(Cl)cc1)/C(=C/c1cccc([N+](=O)[O-])c1)NC(=O)c1cccc(Cl)c1,.,.,.,.,/,/
CCN(CC)P(=O)(c1nc2ccccc2n1CC)N(CC)CC,5.6,.,.,.,.,.
Cc1sc(NC(=O)/C=C\C(=O)O)nc1-c1ccccc1,6.9,.,.,.,.,.
CCN1CCN(Cc2ccc(OC)c3ccccc23)CC1,.,.,.,.,/,/
COc1ccc(N/C=C(/C#N)c2nc(-c3ccccc3)cs2)cc1,10.0,.,.,.,.,.
CC(O)CCc1nc2ccc([N+](=O)[O-])cc2[nH]1 (stereo unspecified),5.1,.,.,.,.,.
O=C(CCCCCn1c(=S)[nH]c2cc3c(cc2c1=O)OCO3)NCc1ccccc1,.,.,.,.,/,/
CN(C)c1ccc(/C=N/NC(=O)C2SCCCS2)cc1,.,.,.,.,/,/
CC(C)NC(=O)c1cc(=O)[nH]c2ccc(S(=O)(=O)N3CCCC3)cc12,6.3,.,.,.,.,.
O=S(=O)(c1cccs1)N1CCN(c2cc(N3CCOCC3)ncn2)CC1,.,.,.,.,/,/
O=C(Nc1nnc(S(=O)(=O)N2CCCCC2)s1)C12CC3CC(CC(C3)C1)C2,5.5,.,.,.,.,.
COc1ccc(-c2cncc(-c3cc(N4CCN(CCO)CC4)nc(C)n3)c2)cc1,7.1,.,.,.,.,.
COc1cc2cc(CN(Cc3ccc(F)cc3)C(C)=O)c(=O)[nH]c2cc1OC,.,.,.,.,/,/
COc1cccc(C2=CC(c3ccc(OC)c(OC)c3OC)n3ncnc3N2)c1 (stereo unspecified),.,.,.,.,/,/
O=C(CCCN1C(=O)c2cccnc2C1=O)Nc1ccc(C(F)(F)F)cc1,9.0,.,.,.,.,.
Cc1ccc(CN2CCN(C(=O)C3CCC3)CC2)cc1,5.0,.,.,.,.,.
CCOc1ccc(-n2c(SCC(=O)Nc3ccc(CC)cc3)nc3n[nH]c(C)c3c2=N)cc1,5.3,.,.,.,.,.
O=C(N[C@H]1C[C@H]2C(=O)N[C@@H](CO)C(=O)N2C1)OCc1ccccc1,.,.,.,.,/,/
COCCCNCCn1cnc2c(N)ncnc21,7.2,.,.,.,.,.
O=C(Cn1cc(C(=O)c2ccccc2)c(=O)c2ccccc21)Nc1ccc2c(c1)OCCO2,6.6,.,.,.,.,.
CC12C=CC(C3OCCO3)(O1)C1C(=O)N(c3ccc(Cl)cc3)C(=O)C12 (stereo unspecified),6.4,.,.,.,.,.
CCOC(=O)C1CCN(Cc2ccc(OC)cc2OC)CC1,.,.,.,.,/,/
O=c1oc2ccccc2c(OC(O)c2cccnc2)c1C(c1cccnc1)N1CCOCC1 (stereo unspecified),.,.,.,.,/,/
SMILES,GPR151 ag,MITF primary,FBW7 act,TEAD-YAP block,GPR151 conf act,GPR119 counter
COc1ccc(-c2cc(C(=O)NN)c3cc(Br)ccc3n2)cc1,5.0,.,.,.,.,.
CC(C)c1ccccc1OCCCNC(C)(C)C,7.1,.,.,.,.,.
Cc1ccc(NC(=O)c2cnc(SCc3ccccn3)n(C)c2=O)cc1C,.,.,.,.,/,/
O=C(/C=C/c1ccccc1Cl)Nc1ncc(Cc2ccc(Br)cc2)s1,.,.,.,.,/,/
CCn1c(COc2ncnc3ccccc23)nc2cc(S(=O)(=O)N(C)C)ccc21,5.2,.,.,.,.,.
Cc1ccc(CN2CCN(CCCn3cccn3)CC2CCO)o1 (stereo unspecified),.,.,.,.,/,/
CC(NCC(C)(C)CN(C)C)C(=O)Nc1ccccc1 (stereo unspecified),7.0,.,.,.,.,.
CCCSC1=C(C#N)C(c2ccc3c(c2)OCO3)CC(=O)N1 (stereo unspecified),.,.,.,.,/,/
Cc1c(-n2c(SC/C=C\Cl)nc3ccccc3c2=O)c(=O)n(-c2ccccc2)n1C,.,.,.,.,/,/
CC(C)CNC(=O)C(=O)NCc1ccccc1Cl,.,.,.,.,/,/
O=C(CSc1n[nH]c(=O)n1C1CC1)NCc1ccc2c(c1)OCO2,6.3,.,.,.,.,.
COC(=O)c1ccccc1NC(=O)CN(c1ccc(Cl)c(Cl)c1)S(C)(=O)=O,.,.,.,.,/,/
Cc1ccccc1-n1c(O)c(C=NCCCC(C)C)c(=O)[nH]c1=O,8.5,.,.,.,.,.
CCOC(=O)c1c(-c2ccc(F)cc2)nn2c(C)c(CCC(=O)O)c(C)nc12,.,.,.,.,/,/
O=C(NCCO)c1cccc(N2C(=O)c3ccccc3C2=O)c1,7.6,.,.,.,.,.
Cc1cc(C)cc(-n2c(C)cc(/C=C3/C(=N)N4C=CSC4=NC3=O)c2C)c1,.,.,.,.,/,/
CCCCN(CC)c1ncnc2scc(-c3ccccc3)c12,8.0,.,.,.,.,.
O=[N+]([O-])c1ccccc1N1CCN(S(=O)(=O)c2ccc3ccccc3c2)CC1,.,.,.,.,/,/
Cc1ccc(NC(=O)C2(N(C)C(=O)Cc3nc(N)n[nH]3)CCCCC2)cc1,.,.,.,.,/,/
Cc1ccc(NC(=O)c2nc[nH]c2C(=O)Nc2ccc(C)cc2)cc1,.,.,.,.,/,/
CCOc1ccc(NC(=O)CN(C2CCCCC2)S(=O)(=O)c2ccccc2)cc1,6.0,.,.,.,.,.
Cc1ccc(N2CC(NC(=O)NCc3ccco3)CC2=O)cc1C (stereo unspecified),5.8,.,.,.,.,.
O=C(NC1CCCCC1)n1c(=O)oc2cc(Br)ccc21,.,.,.,.,/,/
CC1(C)c2ccccc2N2CC(=O)NC21/C=C/c1ccccc1 (stereo unspecified),.,.,.,.,/,/
O=C(CSCCc1ccccn1)Nc1ccc(I)cc1,5.7,.,.,.,.,.
SMILES,GPR151 ag,MITF primary,FBW7 act,TEAD-YAP block,GPR151 conf act,GPR119 counter
CC(=O)NC(=S)Nc1ccc(Br)c(C)n1,.,.,.,.,/,/
COc1ccc(NS(=O)(=O)c2ccc(OC)cc2[N+](=O)[O-])cc1,.,.,.,.,/,/
Nc1ncc(Cc2ccccc2)s1,.,.,.,.,/,/
CCCOc1ccc(/C=C2/C(=O)ON=C2C)cc1OC,.,.,.,.,/,/
CC1(C)CC(=O)c2c(oc3c(Cl)cc(NS(=O)(=O)c4ccccc4)cc23)C1,.,.,.,.,/,/
COc1ccc(/C=C2\SC(=Nc3ccc(C)cc3)N(c3ccc(C)cc3)C2=O)cc1,.,.,.,.,/,/

# High-throughput results from PubChem.
